Results taken from PubChem BioAssay (NCATS).
Where “and” joins values, the source holds several entries; their conditions need not be identical. Equal values may be shown once. Records with an inconclusive call do not appear. A call without a number means that no potency is given here. Calls of active or inactive are those of the source. Unless noted, the call rests on the fitted dose curve; in most records, active means well fitted curve in the direction sought with a large enough effect; inconclusive means small, poorly fitted or top-dose-only effect, or another doubt; inactive means no such curve, though single readings can be large; an effect the other way counts as inactive or inconclusive.

Experiments:
[1] = AP1 Signaling Pathway (AID 357; active means well fitted curve in either direction with a large enough effect, not every such curve was filed as active); settings: ME-180 AP-1-bla reporter, EGF-induced, beta-lactamase ratio, 5 h
Procedure, shortened: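 ME-180 cells with beta-lactamase reporter under AP-1 response element, stimulated with EC50 EGF; compounds tested in titration series, 5 h at 37 °C. CCF4 substrate added 2.5 h at room temperature; 460/530 nm emission ratio gave %activity and AC50.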

[2] = molecular target: Cytochrome P450 1A2 (Homo sapiens) (UniProt P05177); assay: p450-cyp1a2 (AID 410; calls by dose curve)
Procedure, shortened: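 Human CYP1A2 (20nM) demethylated Luciferin-ME at its Km (100uM) in 100mM KPO4. After 10 min compound preincubation, NADPH regeneration ran the reaction 60 min at room temperature. Luciferin was read by luminescence, normalized to 57 uM furafylline.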

[3] = NFAT Signaling Pathway (AID 444; active means well fitted curve in either direction with a large enough effect, not every such curve was filed as active;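 further: carbachol stimulus at about its EC50 of 1 µM final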); settings: Jurkat NFAT-bla M1, carbachol, beta-lactamase ratio, 5 h
Procedure, shortened: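 Jurkat cells carrying an NFAT-driven β-lactamase reporter and co-transfected muscarinic M1 receptor were treated with compound plus carbachol (1 uM final, an EC50 level) for 5 h at 37 °C. CCF4 loading followed for 1 h at RT; 460/530 nm ratio gave %activity.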

[4] = Stat Signaling Pathway (AID 446; active means well fitted curve in either direction with a large enough effect, not every such curve was filed as active;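 further: ME-180 cervical cancer cells given 40 pM IL-6 alongside compound; SIE-controlled beta-lactamase reporter measured as 460/530 nm FRET emission ratio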); settings: ME-180 SIE beta-lactamase reporter, IL-6 stimulated, 5 h
Procedure, shortened: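 ME-180 SIE-bla cells; overnight plating; cpd + IL-6 40 pM, 5 h, 37 C; LiveBLAzer 2.5 h RT; 460/530 nm emission ratio. Normalized to 300 pM IL-6 and 125 nM JAK inhibitor controls.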

[5] = molecular target: Glucocorticoid receptor (Homo sapiens) (UniProt P04150); assay: GR-EFC Redistribution (AID 451; calls by dose curve; further: potency means the concentration at half of the fitted maximal effect); settings: CHO-K1 GR-EFC translocation, beta-gal luminescence, 2 h
Procedure, shortened: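 CHO-K1 cells stably expressing nuclear-localized β-gal enzyme acceptor and GR fused C-terminally to the enzyme donor fragment; ligand-driven nuclear translocation restores β-gal by complementation. Compounds titrated up to 46 uM final, 2 h at 37 °C; luminescence read.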

[6] = molecular target: Mitogen-activated protein kinase 10 (Mus musculus) (UniProt Q61831); assay: JNK3 AlphaScreen Assay (AID 530; active means well fitted curve in either direction with a large enough effect, not every such curve was filed as active;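 further: kinase came from lysate of stimulated human HepG2 cells; signal reports phosphorylation of biotinylated GST-cJun 1-79 at Ser73 with 10 µM ATP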)
Procedure, shortened: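 JNK3 came from HepG2 lysates pre-activated with IL-1beta and TNF-alpha and phosphorylated biotinylated GST-cJun (1-79) at 10 uM ATP, pH 7.6, room temperature. Compounds were titrated. AlphaScreen signal used anti-phospho-cJun (Ser73) antibody.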

[7] = molecular target: 3',5'-cyclic-AMP phosphodiesterase 4B (Homo sapiens) (UniProt Q07343); assay: qHTS Assay for Inhibitors of PDE-IV (AID 607; active means well fitted activation curve with a large enough effect in the main read-out, with a control signal flat, not every such curve was filed as active)
Procedure, shortened: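 ACTOne HEK293 cells carry a modified cAMP-gated CNG channel and express endogenous PDE4; plated 1000 cells/well, compounds up to 22.9 uM final. Membrane-potential dye fluorescence (ex 535/em 590) was read; parental cells received 10 uM forskolin + 100 uM RO 20-1724.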

[8] = molecular target: Guanine nucleotide-binding protein G(i) subunit alpha-1 (Homo sapiens) (UniProt P63096); assay: qHTS Assay for Inhibitors of RGS12 GoLoco Motif Activity (Green Fluorophore) (AID 879);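 further: negative values mean loss of peptide binding seen as reduced polarization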
Procedure, shortened: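 Fluorescence polarization assay: 50 nM Gαi1 with 10 nM FITC-labeled RGS12 GoLoco peptide in 10 mM Tris pH 7.5, 150 mM NaCl, 0.1 mM GDP, 0.05% NP40, 10 min at room temperature with compound.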

[9] = molecular target: Cytochrome P450 3A4 (Homo sapiens) (UniProt P08684); assay: qHTS Assay for Activators of Cytochrome P450 3A4 (AID 885); further: nearly all actives have a fitted effect of over 65% in size
Procedure, shortened: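 20nM CYP3A4 + 25uM Luciferin-PPXE (=KM), 200mM KPO4; cpd 10 min RT; NADPH regen, 60 min RT; stop w/ detection buffer, 20 min; luminescence. Normalized to 57 uM ketoconazole.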

[10] = molecular target: Pyruvate kinase (Leishmania mexicana) (UniProt Q27686); assay: qHTS Validation Assay for Inhibitors of Leishmania Mexicana Pyruvate Kinase (AID 945)
Procedure, shortened: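 Eight-point qHTS titrations; enzyme 0.2 nM LmPYK (E451W mutant); substrates 0.5 mM PEP, 0.1 mM ADP; 7 mM MgCl2; 1 h room temperature; PKLight luminescence normalized to neutral control.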

[11] = molecular target: Pyruvate kinase PKM (Homo sapiens) (UniProt P14618); assay: qHTS Assay for Activators of Human Muscle Pyruvate Kinase (AID 954; active means well fitted curve in the direction sought with a large enough effect, not every such curve was filed as active)
Procedure, shortened: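 Luminescence from a luciferase ATP-detection/stop reagent reported PKM2 activity. Reactions contained 0.1 nM purified human enzyme, 0.5 mM PEP, 0.1 mM ADP and 7 mM MgCl2 at pH 7.2, run 1 h at RT.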

[12] = molecular target: Alpha-galactosidase A (Homo sapiens) (UniProt P06280); assay: Counterscreen for Glucocerebrosidase Inhibitors: qHTS Assay for Human alpha-Galactosidase at pH 4.5 (AID 992)
Procedure, shortened: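 Enzyme at 2 nM final was combined with compound (0.7 nM to 77 uM) and 80 uM 4-methylumbelliferyl alpha-D-galactopyranoside in 50 mM citric acid, 0.005% Tween-20, pH 4.5. After 20 min at room temperature, fluorescence was read (Ex 365/Em 440 nm); AC50 came from Hill fits.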

[13] = molecular target: alpha-glucosidase (Oryza sativa, rice) (UniProt Q653V4); assay: Counterscreen for Glucocerebrosidase Inhibitors: qHTS Assay for Rice alpha-Glucosidase at pH 5.0 (AID 997)
Procedure, shortened: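 Rice alpha-glucosidase (4 nM final) with 400 uM 4-methylumbelliferyl-alpha-D-glucopyranoside in citrate buffer pH 5.0, 20 min at room temperature, stopped at pH 10; fluorescence 365/440 nm, compounds 0.7 nM–77 uM, AC50 from Hill fits.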

[14] = qHTS Assay for Lipid Storage Modulators (AID 1519; calls by dose curve); settings: Drosophila S3 cells, BODIPY lipid droplet/cell ratio, laser cytometry, cells loaded with oleic acid
Procedure, shortened: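 Cells seeded at 5,000 per well were treated with compounds over a concentration series and loaded with oleic acid (400 uM, as added). Lipid droplet fluorescence (488 nm excitation, 500-530 nm channel) was read by laser-scanning cytometry and normalized to 20 uM Triacsin C.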

[15] = molecular target: Ubiquitin carboxyl-terminal hydrolase 1 (Homo sapiens) (UniProt O94782); assay: Inhibitors of USP1/UAF1: Pilot qHTS (AID 504865);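 further: rhodamine fluorescence freed from ubiquitin-rhodamine substrate followed over time; top concentration of the series differs between compounds; nearly all actives have a fitted effect of over 35% in size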
Procedure, shortened: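 Enzyme-free wells gave the negative control, while test wells held 1nM USP1/UAF1 preincubated with compound for 15 min at room temperature. Ub-Rho at 150nM final started the reaction, and fluorescence at 480/540 nm was recorded kinetically.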

[16] = molecular target: DNA dC->dU-editing enzyme APOBEC-3G (Homo sapiens) (UniProt Q9HC16); assay: qHTS for inhibitors of Vif-A3G interactions: Validation (AID 588379)
Procedure, shortened: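 HeLa cells stably expressing Vif and A3G-eYFP, 700 cells/well, incubated overnight at 37 deg C, then exposed to compound overnight at 37 deg C. Inhibition of Vif-mediated degradation read as increased yellow fluorescence (Ex 488/Em 500-530) by laser-scanning cytometry.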

[17] = tested on: Zika virus NS2B-NS3 protease; assay: Primary screen GU AMC qHTS for Zika virus inhibitors (AID 1347154); further: nearly all actives have a fitted effect of over 70% in size
Procedure, shortened: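 Unlinked Zika NS2B hydrophilic domain/NS3 protease domain noncovalent complex (25 nM final) in 10 mM Tris-HCl pH 8.0, 0.01% Tween 20, with AMC peptide substrate. Fluorescence (ex 340, em 450 nm) change over 15 min, room temperature; percent inhibition fitted to 4-parameter Hill equation.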

[18] = Primary qHTS for small molecule stabilizers of the endoplasmic reticulum resident proteome: Secreted ER Calcium Modulated Protein (SERCaMP) assay (AID 1508630)
Procedure, shortened: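 GLuc-SERCaMP-expressing SH-SY5Y cells, pretreated 16 h with compound, are challenged with thapsigargin to empty ER calcium stores; after 4 h, coelenterazine is added directly to the medium and luminescence is imaged.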

Sequence of Glucocorticoid receptor (Homo sapiens) (P04150 whole entry, looked up, the tested form may be a part): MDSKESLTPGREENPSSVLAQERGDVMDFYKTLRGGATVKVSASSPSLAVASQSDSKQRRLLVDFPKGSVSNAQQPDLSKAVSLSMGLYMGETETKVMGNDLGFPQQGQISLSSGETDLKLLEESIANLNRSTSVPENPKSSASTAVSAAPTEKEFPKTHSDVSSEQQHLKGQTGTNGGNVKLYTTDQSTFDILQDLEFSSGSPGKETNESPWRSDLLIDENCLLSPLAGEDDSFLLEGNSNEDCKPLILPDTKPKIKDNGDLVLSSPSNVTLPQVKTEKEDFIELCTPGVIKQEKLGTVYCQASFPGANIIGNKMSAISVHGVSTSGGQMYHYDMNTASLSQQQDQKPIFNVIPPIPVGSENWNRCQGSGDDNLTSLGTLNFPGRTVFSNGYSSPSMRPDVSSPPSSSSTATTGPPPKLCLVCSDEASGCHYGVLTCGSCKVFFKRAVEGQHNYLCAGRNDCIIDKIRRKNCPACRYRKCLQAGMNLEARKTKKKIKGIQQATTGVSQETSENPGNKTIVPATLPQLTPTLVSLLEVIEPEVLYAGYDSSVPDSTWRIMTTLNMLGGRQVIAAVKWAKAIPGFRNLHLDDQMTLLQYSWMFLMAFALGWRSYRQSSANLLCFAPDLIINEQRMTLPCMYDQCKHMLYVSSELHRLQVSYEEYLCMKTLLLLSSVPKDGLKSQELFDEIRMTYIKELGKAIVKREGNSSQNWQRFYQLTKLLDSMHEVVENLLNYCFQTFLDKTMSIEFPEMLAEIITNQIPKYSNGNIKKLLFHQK
Sequence of 3',5'-cyclic-AMP phosphodiesterase 4B (Homo sapiens) (Q07343 whole entry, looked up): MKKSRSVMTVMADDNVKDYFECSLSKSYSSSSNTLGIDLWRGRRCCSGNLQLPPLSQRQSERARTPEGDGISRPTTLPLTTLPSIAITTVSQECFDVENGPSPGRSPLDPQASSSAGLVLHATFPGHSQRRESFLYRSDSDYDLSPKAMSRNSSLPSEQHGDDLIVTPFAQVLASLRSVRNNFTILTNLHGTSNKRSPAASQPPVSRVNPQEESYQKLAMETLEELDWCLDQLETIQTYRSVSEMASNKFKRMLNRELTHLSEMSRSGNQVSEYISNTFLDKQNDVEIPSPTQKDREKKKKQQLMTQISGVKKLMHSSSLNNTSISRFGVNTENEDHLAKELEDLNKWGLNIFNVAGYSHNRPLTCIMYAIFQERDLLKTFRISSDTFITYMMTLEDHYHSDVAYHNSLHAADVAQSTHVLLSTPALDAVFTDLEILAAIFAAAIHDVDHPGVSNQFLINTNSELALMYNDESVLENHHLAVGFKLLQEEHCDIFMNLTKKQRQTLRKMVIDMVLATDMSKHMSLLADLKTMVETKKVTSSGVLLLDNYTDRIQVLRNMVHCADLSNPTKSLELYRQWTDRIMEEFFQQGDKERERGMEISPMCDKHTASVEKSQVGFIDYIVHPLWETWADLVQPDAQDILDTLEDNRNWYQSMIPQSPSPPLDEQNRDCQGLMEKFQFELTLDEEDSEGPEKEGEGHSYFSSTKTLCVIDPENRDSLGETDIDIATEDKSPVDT
Sequence of Cytochrome P450 1A2 (Homo sapiens) (P05177 whole entry, looked up): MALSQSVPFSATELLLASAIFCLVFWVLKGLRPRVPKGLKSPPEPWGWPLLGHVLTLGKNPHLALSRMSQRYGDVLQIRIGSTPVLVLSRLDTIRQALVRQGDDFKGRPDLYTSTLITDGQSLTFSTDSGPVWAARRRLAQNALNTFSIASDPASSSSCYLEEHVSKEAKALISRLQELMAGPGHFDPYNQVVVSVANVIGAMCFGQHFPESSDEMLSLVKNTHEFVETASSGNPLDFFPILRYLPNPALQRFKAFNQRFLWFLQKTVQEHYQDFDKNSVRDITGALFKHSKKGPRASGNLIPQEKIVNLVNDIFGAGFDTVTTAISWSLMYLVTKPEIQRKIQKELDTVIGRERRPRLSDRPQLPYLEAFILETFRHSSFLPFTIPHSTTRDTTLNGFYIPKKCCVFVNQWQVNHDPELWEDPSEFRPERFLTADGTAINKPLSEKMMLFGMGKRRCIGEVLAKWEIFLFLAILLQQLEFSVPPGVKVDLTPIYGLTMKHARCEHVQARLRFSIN
Sequence of Alpha-galactosidase A (Homo sapiens) (P06280 whole entry, looked up): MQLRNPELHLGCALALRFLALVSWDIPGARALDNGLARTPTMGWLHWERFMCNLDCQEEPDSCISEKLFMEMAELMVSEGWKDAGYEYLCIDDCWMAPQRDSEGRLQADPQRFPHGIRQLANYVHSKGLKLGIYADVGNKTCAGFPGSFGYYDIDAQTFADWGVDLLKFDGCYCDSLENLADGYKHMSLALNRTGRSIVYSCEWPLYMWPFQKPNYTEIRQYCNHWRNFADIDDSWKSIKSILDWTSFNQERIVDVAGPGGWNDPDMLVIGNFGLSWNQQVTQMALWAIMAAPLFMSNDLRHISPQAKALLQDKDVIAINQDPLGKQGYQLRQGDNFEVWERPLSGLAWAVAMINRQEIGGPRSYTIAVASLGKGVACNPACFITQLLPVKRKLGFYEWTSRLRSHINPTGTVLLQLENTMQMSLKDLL
Sequence of Pyruvate kinase PKM (Homo sapiens) (P14618 whole entry, looked up): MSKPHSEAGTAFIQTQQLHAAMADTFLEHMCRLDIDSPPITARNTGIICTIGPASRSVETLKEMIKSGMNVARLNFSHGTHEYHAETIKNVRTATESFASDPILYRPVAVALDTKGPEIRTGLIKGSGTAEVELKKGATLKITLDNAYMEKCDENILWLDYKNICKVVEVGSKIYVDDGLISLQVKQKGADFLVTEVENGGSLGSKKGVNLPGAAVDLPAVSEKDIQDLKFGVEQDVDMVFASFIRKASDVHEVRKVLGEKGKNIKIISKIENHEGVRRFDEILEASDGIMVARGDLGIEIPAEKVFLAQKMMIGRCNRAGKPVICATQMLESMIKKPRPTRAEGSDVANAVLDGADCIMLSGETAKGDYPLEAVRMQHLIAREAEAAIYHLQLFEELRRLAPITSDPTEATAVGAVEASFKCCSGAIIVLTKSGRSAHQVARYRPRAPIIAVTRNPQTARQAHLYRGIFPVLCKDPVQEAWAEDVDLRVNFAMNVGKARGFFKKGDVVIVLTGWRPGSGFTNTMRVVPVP
Sequence of Ubiquitin carboxyl-terminal hydrolase 1 (Homo sapiens) (O94782 whole entry, looked up): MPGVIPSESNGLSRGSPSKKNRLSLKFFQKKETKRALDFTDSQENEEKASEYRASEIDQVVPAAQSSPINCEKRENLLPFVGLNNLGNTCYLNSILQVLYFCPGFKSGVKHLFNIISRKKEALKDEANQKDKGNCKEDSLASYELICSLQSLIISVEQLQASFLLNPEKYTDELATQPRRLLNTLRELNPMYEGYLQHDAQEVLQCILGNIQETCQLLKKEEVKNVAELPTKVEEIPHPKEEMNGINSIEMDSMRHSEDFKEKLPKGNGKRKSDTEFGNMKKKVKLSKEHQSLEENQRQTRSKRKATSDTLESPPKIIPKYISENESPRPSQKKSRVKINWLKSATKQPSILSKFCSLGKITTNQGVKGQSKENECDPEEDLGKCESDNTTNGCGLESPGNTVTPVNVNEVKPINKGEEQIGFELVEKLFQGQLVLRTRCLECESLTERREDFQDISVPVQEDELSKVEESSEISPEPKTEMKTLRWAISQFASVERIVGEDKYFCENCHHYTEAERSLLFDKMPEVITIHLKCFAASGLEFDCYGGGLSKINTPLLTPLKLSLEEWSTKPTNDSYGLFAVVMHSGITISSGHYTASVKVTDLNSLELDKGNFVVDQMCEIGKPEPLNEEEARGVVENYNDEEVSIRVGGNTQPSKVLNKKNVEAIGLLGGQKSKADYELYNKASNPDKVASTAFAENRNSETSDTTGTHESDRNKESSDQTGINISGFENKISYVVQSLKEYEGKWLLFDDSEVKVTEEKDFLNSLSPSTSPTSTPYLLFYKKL
Sequence of Guanine nucleotide-binding protein G(i) subunit alpha-1 (Homo sapiens) (P63096 whole entry, looked up): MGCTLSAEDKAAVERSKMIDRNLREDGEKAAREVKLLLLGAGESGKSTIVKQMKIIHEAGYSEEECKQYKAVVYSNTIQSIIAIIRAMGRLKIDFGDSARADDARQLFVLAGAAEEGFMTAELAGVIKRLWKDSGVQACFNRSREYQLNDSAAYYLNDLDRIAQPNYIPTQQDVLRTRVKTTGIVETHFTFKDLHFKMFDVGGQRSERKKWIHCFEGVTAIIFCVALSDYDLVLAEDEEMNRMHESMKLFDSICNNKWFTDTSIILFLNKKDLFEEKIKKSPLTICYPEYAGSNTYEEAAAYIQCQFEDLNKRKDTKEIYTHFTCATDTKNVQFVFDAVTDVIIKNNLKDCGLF
Sequence of DNA dC->dU-editing enzyme APOBEC-3G (Homo sapiens) (Q9HC16 whole entry, looked up): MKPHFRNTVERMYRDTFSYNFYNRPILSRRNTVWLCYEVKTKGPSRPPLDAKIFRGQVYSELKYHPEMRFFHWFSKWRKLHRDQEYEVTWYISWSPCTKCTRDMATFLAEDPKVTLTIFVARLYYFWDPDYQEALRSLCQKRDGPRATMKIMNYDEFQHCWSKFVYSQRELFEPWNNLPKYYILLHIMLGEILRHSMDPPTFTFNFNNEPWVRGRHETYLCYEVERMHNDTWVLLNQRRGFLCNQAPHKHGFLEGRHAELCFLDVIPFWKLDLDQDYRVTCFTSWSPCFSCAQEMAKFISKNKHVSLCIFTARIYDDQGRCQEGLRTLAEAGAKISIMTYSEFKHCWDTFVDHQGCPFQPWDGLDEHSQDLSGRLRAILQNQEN
Sequence of Cytochrome P450 3A4 (Homo sapiens) (P08684 whole entry, looked up): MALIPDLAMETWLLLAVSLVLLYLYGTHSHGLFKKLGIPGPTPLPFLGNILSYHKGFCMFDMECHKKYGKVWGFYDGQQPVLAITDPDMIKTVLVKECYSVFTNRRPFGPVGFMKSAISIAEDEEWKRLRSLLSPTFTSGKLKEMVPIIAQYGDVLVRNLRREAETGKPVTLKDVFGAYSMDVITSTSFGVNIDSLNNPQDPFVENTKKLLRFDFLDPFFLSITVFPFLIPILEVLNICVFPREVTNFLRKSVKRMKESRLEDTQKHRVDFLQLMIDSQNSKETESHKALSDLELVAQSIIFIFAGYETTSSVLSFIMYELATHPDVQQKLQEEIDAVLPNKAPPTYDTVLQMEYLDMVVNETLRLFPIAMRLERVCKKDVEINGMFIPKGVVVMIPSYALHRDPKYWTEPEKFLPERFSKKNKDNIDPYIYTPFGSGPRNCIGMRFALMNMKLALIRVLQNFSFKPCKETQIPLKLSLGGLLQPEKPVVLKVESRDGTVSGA

Q: For `C[C@@H](CCc1ccc(O)cc1)NCCc1ccc(O)c(O)c1`, which activity change, negative = inhibition ([1]; at 17.2 µM (top of the series)) is on record?
A: 1.11% (inactive)

Q: And the activity change, negative = inhibition ([1]; at 38 µM (top of the series))?
A: -3.98% (inactive)

Q: And the Potency [2]?
A: inactive

Q: And the activity change, negative = inhibition ([3]; at 17.2 µM (top of the series))?
A: -17.4% (inactive)

Q: And the activity change, negative = inhibition ([3]; at 38 µM (top of the series))?
A: -12.7% (inactive)

Q: What about the activity, negative = inhibition ([4]; at 17.2 µM (top of the series)) of the same compound?
A: 13.9% (inactive)

Q: What about the activity, negative = inhibition ([4]; at 38 µM (top of the series)) of the same compound?
A: -16.8% (inactive)

Q: What about the Potency [5] of the same compound?
A: > 46 µM (inactive) and > 20.6 µM (inactive)

Q: What about the Potency [6] of the same compound?
A: inactive

Q: What about the Potency [7] of the same compound?
A: inactive

Q: And the outcome [8]?
A: inactive

Q: And the Potency [9]?
A: inactive

Q: And the Potency [10]?
A: inactive

Q: What about the outcome [11] of the same compound?
A: inactive

Q: What about the outcome [12] of the same compound?
A: inactive

Q: And the outcome [13]?
A: inactive

Q: What about the activity change, negative = inhibition ([14]; at 25.7 µM (top of the series)) of the same compound?
A: 0.472% (inactive)

Q: What about the max response ([14]; measured here: cell count channel max response) of the same compound?
A: 1.22%

Q: What about the max response ([14]; measured here: lipid channel max response) of the same compound?
A: 2.79%

Q: And the Potency [15]?
A: inactive

Q: And the Potency [16]?
A: inactive

Q: What about the Potency [17] of the same compound?
A: inactive

Q: And the Potency [18]?
A: inactive
